# Screening results (PubChem BioAssay)
# CHO-K1 Ca antag: M1 antagonist counterscreen hit in parental CHO-K1 cells | hit rate 0.6% among 360,000 | ATP-induced calcium, Fluo-8 fluorescence | inhibition, % at 3 µM;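 active = inhibition above a per-plate cutoff, the plate's mean sample inhibition plus 3 SD, cut at about 24% in these data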;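 note: 0% = DMSO plus EC80 ATP and 100% = DMSO alone without ATP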
# CHRM1 agonist: human M1 muscarinic receptor agonism. activation, % at 3 µM. P11229. AID 588814. hit rate 0.33% among 360,000. CHO-K1 hM1, Fluo-8 calcium fluorescence, agonist mode; 0% DMSO, 100% acetylcholine EC100;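 active = activation above the run's mean compound activation plus 3 SD, cut at about 16% in these data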;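 note: peak over basal fluorescence ratio within a 140 s kinetic read after compound addition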
# Target sequence (P11229 whole entry, looked up): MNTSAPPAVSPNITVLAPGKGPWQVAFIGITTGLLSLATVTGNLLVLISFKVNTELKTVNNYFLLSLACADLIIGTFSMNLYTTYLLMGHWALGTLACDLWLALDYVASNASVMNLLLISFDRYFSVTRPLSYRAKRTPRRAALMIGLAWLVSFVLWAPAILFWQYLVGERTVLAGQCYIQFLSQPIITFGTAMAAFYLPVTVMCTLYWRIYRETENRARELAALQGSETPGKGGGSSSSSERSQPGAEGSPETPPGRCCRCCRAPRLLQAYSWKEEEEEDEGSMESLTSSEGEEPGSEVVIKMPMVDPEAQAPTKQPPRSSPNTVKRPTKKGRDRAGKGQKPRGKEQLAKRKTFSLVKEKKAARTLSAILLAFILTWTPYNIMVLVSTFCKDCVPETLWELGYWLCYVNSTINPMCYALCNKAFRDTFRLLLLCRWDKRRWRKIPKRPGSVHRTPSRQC
# CHO-K1 Ca PAM: counter-screen for M1 PAMs: effect in parental CHO-K1 cells; ATP EC20, Fluo-8 calcium fluorescence; 0% at ATP EC20, 100% at ATP max; activation, % at 3 µM; hit rate 0.02% among 360,000; AID 602247;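 active = activation above the run cutoff, the mean activation of all test compounds plus 3 SD, cut at about 40% in these data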;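 note: peak over basal fluorescence ratio in a 140 s read after ATP addition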
# M1 PAM: human CHRM1 positive allosteric modulation. P11229. CHO-K1 hM1, Fluo-8 calcium fluorescence, ACh EC20; 0% = ACh EC20, 100% = maximal ACh. activation, % at 3 µM. hit rate 0.088% among 360,000. AID 588819; in the data active = activation above about 19%, passing the limit was not always enough
# M1 ag parental: counter-screen for M1 agonists: effect in parental CHO-K1 cells; hit rate 0.48% among 360,000; activation, % at 3 µM; Fluo-8 calcium fluorescence; scaled to maximal ATP response, vehicle zero; in the data active = activation above about 15%;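 note: untransfected CHO-K1 host cells lacking M1 receptor as counterscreen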
# M1 antag: antagonists of human M1 muscarinic receptor | inhibition, % at 3 µM | AID 588852 | hit rate 1.3% among 360,000 | CHO-K1 hM1, Fluo-8 calcium fluorescence, ACh EC80 antagonist;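 active = percent inhibition above its own plate's cutoff, namely the mean of that plate's compound wells plus 3 SD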;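 note: peak over basal fluorescence ratio during 140 s after agonist addition; 0% = ACh EC80 plus DMSO and 100% = DMSO alone without agonist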
# Starred values were filed as active, the others as inactive; ! = a repeat was not active. The list is not random: actives were taken first. Their share in the collection is about 2.3%.
SMILES,CHO-K1 Ca antag,CHRM1 agonist,CHO-K1 Ca PAM,M1 PAM,M1 ag parental,M1 antag
CC(=O)c1cccc(-c2ccnc3c2CC(C(=O)Nc2ccc(C(C)C)cc2)O3)c1 (stereo not given),11,3,-16,8,1,-9
Cc1cccc2c1N(CCOc1ccccc1Cl)C(=O)C2=O,-3,24*,18,-1,1,-16
CC(C)c1ccccc1NC(=O)COC(=O)c1c2c(nc3ccccc13)CCN(Cc1ccccc1)C2,21,-5,9,-22,7,37*
CCOC(=O)Nc1ccc2c(c1)N(C(=O)OCCN(C)C)c1ccccc1CC2,4,-12,14,-26,1,31*!
O=S(=O)(c1ccccc1)N1CCN(S(=O)(=O)c2ccccc2)C1,1,-3,-1,-2,1,2
CCC(=O)N1CCc2cc(S(=O)(=O)CCC(=O)Nc3ccc(F)c(F)c3)ccc21,35*,-2,-8,-4,0,11
CCN(CC(=O)NCc1cccs1)C(=O)/C=C/c1cc(OC)ccc1OC,24*,-2,-22,-4,0,2
COc1cc(CN(C)CC2CCCN(CCc3cccc(C(F)(F)F)c3)C2)ccc1O (stereo not given),-12,-9,7,-29,0,49*
CCCCNC(=O)N1CCN(C/C=C/c2ccccc2)CC1,13,-11,-7,-7,0,7
Cc1noc(C)c1S(=O)(=O)N1CCN(c2ccc(Cl)cc2)CC1,-12,-4,13,1,1,-5
Cc1ccc([N+](=O)[O-])c(OCCN2CCC(Cc3ccccc3)CC2)c1,-9,-6,-8,-23,13,84*
COc1cccc(CN(C)C(=O)c2cc(COc3ccc(-n4cncn4)cc3)on2)c1,-3,2,-20,-10,16*,12
NC(COCc1ccccc1)c1csc(Nc2ccc(S(N)(=O)=O)cc2)n1 (stereo not given),-2,-5,8,3,0,-9
CC(=O)c1cccc(OCc2cc(C(=O)N3CCC(N4CCCCC4)CC3)no2)c1,-10,-5,14,-22,1,48*
COc1cc(C(=O)NC(CCSC)C(=O)OCC(=O)C(C)(C)C)cc(OC)c1OC (stereo not given),-1,-2,-1,1,1,-7
O=C(NNC(=O)c1ccncc1)Nc1cc(Cl)ccc1Cl,-9,1,-7,5,1,-17
CCOC(=O)c1ccc(NC(=O)C2CCCN(S(=O)(=O)c3ccc(F)cc3)C2)cc1 (stereo not given),6,2,-1,-17,10,48*
COc1ccc(S(=O)(=O)Nc2ccc(C)cn2)cc1,-15,0,23,3,0,-5
O=C(CN1CCN(Cc2cccc(Cl)c2)C1=O)NCc1cccs1,-9,-6,9,1,1,-1
COc1ccc(N2C(=O)CSC23C(=O)N2CCCc4cccc3c42)cc1 (stereo not given),-7,-6,9,-26,1,85*
CCc1ccc2[nH]c(O)c(N=Nc3nc(-c4ccccc4)cs3)c2c1,-14,20*,26,-3,1,7
Cc1sc2ncnc(Nc3ccccc3)c2c1C,-1,-7,-1,-2,-1,-4
Cc1ccc(N(CC(=O)NC(C)C)C(=O)CCC(=O)Nc2nccs2)c(C)c1,-14,-4,10,5,3,-14
C[C@@H]1CN([C@@H](C)CO)C(=O)c2cc(Br)cnc2O[C@H]1CN(C)C(=O)Cc1ccccn1,-4,-2,14,9,0,-20
O=C(NCC(c1ccccc1Cl)N1CCCC1)c1ccc(N2CCCC2=O)cc1 (stereo not given),-5,-8,-1,-25,0,56*
SMILES,CHO-K1 Ca antag,CHRM1 agonist,CHO-K1 Ca PAM,M1 PAM,M1 ag parental,M1 antag
CCOc1ccc(C(=O)NCC(=O)N2CCCC2)cc1,1,-2,-7,1,-1,-4
COc1ccc(C(=O)CN2C(=O)NC3(CCCCCC3)C2=O)c(OC)c1,1,-4,-22,2,0,7
CC1CC(CC(=O)NC(=S)Nc2ccccc2Cl)C(=O)O1 (stereo not given),-1,-5,11,5,0,-10
COc1ccc(NC(=O)C2C3C=CC4(O3)C2C(=O)N(CCN2CCCCC2)C4C(=O)NC2CCCC(C)C2C)cc1 (stereo not given),4,-11,-4,4,7,-5
COc1ccc(NC(=O)CCN2CCN(S(=O)(=O)c3cc(Cl)ccc3Cl)CC2)cc1,-44,9,58*,0,10,-8
O=C(Nc1cccc(Cl)c1)ON=C1c2ccccc2-c2ccccc21,21,-9,-15,-16,2,29*
COc1ccc(CN(C(=O)CCC(=O)Nc2cc(C)on2)C(C(=O)NC(C)(C)C)c2cccc(OC)c2OC)cc1 (stereo not given),-8,-2,-14,4,0,-4
CC(=O)c1c(C)oc2ccc(N(C(C)=O)S(=O)(=O)c3cccc4cccnc34)cc12,0,2,-9,-25,12,60*
CCC(C)(C)c1ccc(OCCCC[n+]2cccc(C)c2)c(C(C)(C)CC)c1,10,7,28,-26,14,25*
OC(c1cc(-c2cccc(Cl)c2)nc2ccccc12)C1CCCCN1 (stereo not given),15,12,12,3,27*,5
Cn1nc(C(F)(F)F)c(/C=N/OC(=O)c2ccccc2Cl)c1SCc1ccccc1Cl,-14,-7,20,-28,2,33*
Cc1cc(-c2ccc(C)c(S(=O)(=O)NCC3CCN(Cc4cccc(F)c4)CC3)c2)on1,1,-2,-8,-15,8,20
Cc1cnc2ncc3sccc3c2c1,-12,-6,6,4,0,-5
O=C(CN1CCN(c2ccccc2O)CC1)NC(=O)NCc1ccco1,19,2,-12,0,0,3
Cc1ccc(S(=O)(=O)NC(=O)C2(C)CCN2C(=O)Cc2ccc(-c3ccccc3)cc2)cc1 (stereo not given),-3,-2,18,-1,0,-1
CC(=O)Nc1ccc(NC(=O)C(C)Oc2ccccc2F)cc1 (stereo not given),24*,-2,-5,6,0,5
O=C1CC(NS(=O)(=O)c2cccs2)CN1c1ccccc1 (stereo not given),-7,-3,16,5,1,-9
COc1nc(-c2ccccc2)ccc1-c1noc(C)n1,28*,-5,1,6,0,3
